# Compound activity: PubChem, several laboratories
# EBV gp42 inh – inhibitors of Epstein-Barr virus glycoprotein 42; Fluorescence polarization binding assay, mP read-out; inhibition, % (tested at 21.74 µM); 220,000 compounds, 0.42% hits; AID 1085; in the data active = inhibition above about 50%
# BCLXL inh – blocks human Bcl-xL binding to Bim BH3 peptide; 320,000 compounds, 0.7% hits; AID 2129; inhibition, % at 10.9 µM; GST-Bcl-xL / FITC-Bim BH3 peptide fluorescence polarization;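 active = inhibition above the mean of all tested compounds plus 3 SD, cutoff set per campaign, cut at about 30% in these data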;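 note: inhibitors lower millipolarization by displacing the labeled peptide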
# eLon inh – E. coli protease La inhibition | P0A9M0 | purified E. coli Lon protease, fluorescence polarization | inhibition, % at 7.94 µM | 360,000 compounds, 0.42% hits | AID 602123; in the data active = inhibition above about 13%, passing the limit was not always enough
# Target sequence (P0A9M0 whole entry, looked up): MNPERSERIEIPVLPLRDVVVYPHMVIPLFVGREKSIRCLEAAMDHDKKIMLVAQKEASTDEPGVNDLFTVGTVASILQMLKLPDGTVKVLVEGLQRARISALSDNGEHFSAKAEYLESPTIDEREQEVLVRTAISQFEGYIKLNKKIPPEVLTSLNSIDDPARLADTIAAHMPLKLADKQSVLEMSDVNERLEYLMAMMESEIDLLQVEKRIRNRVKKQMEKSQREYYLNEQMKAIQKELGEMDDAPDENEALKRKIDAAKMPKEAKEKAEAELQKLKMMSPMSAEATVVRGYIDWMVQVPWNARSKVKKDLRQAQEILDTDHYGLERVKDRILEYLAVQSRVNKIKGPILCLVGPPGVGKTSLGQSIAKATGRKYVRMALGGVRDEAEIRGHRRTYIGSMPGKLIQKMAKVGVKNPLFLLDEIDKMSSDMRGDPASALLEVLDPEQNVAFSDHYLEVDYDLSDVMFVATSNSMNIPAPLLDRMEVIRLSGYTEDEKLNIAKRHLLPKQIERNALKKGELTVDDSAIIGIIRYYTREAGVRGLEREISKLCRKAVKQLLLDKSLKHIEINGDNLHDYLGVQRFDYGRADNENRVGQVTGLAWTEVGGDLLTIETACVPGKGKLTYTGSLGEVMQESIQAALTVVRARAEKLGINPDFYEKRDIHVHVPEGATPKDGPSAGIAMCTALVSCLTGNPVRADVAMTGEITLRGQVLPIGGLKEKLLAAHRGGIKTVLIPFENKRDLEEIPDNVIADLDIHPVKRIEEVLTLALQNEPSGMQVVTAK
# GLD-1 RNA inh – GLD-1-TGE RNA interaction inhibition (C. elegans) | Q17339 | purified GLD-1 + fluorescein TGE RNA, fluorescence polarization | inhibition, % at 5.96 µM | 320,000 compounds, 0.44% hits | AID 2280;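 active = percent inhibition above a per-plate cutoff, the plate mean of test compounds plus 3 SD, cut at about 30% in these data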
# MEX-5 binding – C. elegans MEX-5 TCR-2 RNA binding activity. activity score (negative = inhibition of binding), % at 10 µM. AID 1832. 300,000 compounds, 0.38% hits. Q9XUB2. MEX-5/FITC-TCR2 RNA binding, fluorescence polarization; active compounds read low;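 active = inhibition past about -25% in most replicates, and total fluorescence under double the plate's negative control median, limit read from the data; inconclusive = replicates evenly split on the limit, or fluorescence at least double controls; inactive = too little inhibition in most replicates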
# MCL1 BIM primary – MCL1-BIM-BH3 interaction inhibition (human). Q07820. GST-MCL1 / FITC-Bim-BH3 fluorescence polarization. inhibition, % at 10.9 µM. 320,000 compounds, 0.68% hits;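 active = inhibition above the mean inhibition of all tested compounds plus 3 SD, set per campaign, cut at about 40% in these data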;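 note: higher means more loss of mP so more displacement of Bim peptide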
# Numbers stand for hits; i = inactive; ? = inconclusive; nt = no result shown; + = active, no number. In the library only some 1.5% were active in any assay of this set; here they are far more common.
SMILES,EBV gp42 inh,BCLXL inh,eLon inh,GLD-1 RNA inh,MEX-5 binding,MCL1 BIM primary
COc1ccc(Nc2ncc3c(n2)CC(c2ccc(C)cc2)CC3=O)cc1 (stereo not drawn),i,i,i,i,i,i
N#CC1=C2SCC(O)(c3ccccc3)N2C(=O)CC1c1ccccc1F (stereo not drawn),i,i,i,i,i,i
NC(=O)c1c(NC(=O)Cn2nc(C(=O)O)c3ccccc3c2=O)sc2c1CCC2,i,i,i,i,i,i
Cc1ccc(C(=O)N2CCn3c(C)ccc3C2C)cc1 (stereo not drawn),i,43.1,i,i,i,42.4
O=C(O)COc1ccc(/C=N/NC(=O)c2ccc(-c3csc(Nc4ccc(Cl)cc4)n3)cc2)cc1,92,nt,i,nt,i,nt
NS(=O)(=O)c1ccc(CNC(=O)c2cc(-c3cccnc3)nc3ccc(Cl)cc23)cc1,nt,i,i,i,i,i
c1ccc(-c2cn3nc(-c4ccccc4)cnc3n2)cc1,i,i,i,i,nt,i
CCN(C(=O)CSc1nnc(C)c(=O)[nH]1)c1cccc2ccccc12,nt,nt,i,i,nt,nt
COc1ccc(C(=O)NC2CC2)cc1OC1CCN(C(C)CSC)CC1 (stereo not drawn),nt,31,i,i,i,i
O=c1cc(-c2ccc([N+](=O)[O-])cc2)nc2cc(-c3ccc(Cl)cc3)[nH]n12,83,i,nt,i,nt,i
O=C(c1cccc(C(=O)N2CCN(c3ncccn3)CC2)c1)N1CCN(c2ncccn2)CC1,i,i,i,i,i,i
CC(C)(C)OC(=O)NCCCC1=CC2=CC(=O)C(C)(OC(=O)c3ccc(Cl)nc3)C(=O)C2=CO1 (stereo not drawn),nt,80,nt,93,?,85
CN(C)c1ccc(/C=C/C=C2/SC(=S)N(c3ccccc3)C2=O)cc1,i,36,i,i,i,i
CCn1c(C)cc(C=C2C(=O)c3ccccc3C2=O)c1C,107,nt,i,nt,i,nt
CCC(Oc1ccccc1)C(=O)Nc1cc(C)on1 (stereo not drawn),i,i,i,i,i,i
Cc1cc(=O)[nH]c(N/N=C/c2ccc(O)c(O)c2)n1,nt,i,i,i,-41.7,i
N#CC1=C(N)Oc2cc(N)ccc2C1c1ccc(F)cc1 (stereo not drawn),i,i,i,i,i,i
CC(C)CSC1=NSC2=NC(=O)/C(=C\c3coc4ccccc4c3=O)C(=N)N12,104,80,i,i,?,i
COc1ccccc1-c1cc(C(=O)O)c2c(=O)n(C)c(=O)n(Cc3ccccc3)c2n1,nt,i,i,i,i,i
CCOc1ccc(C(C(=O)NC(C)(C)C)N(CCOC)C(=O)CCC(=O)Nc2ccccn2)cc1 (stereo not drawn),nt,i,i,i,i,i
CCC(c1nnnn1-c1ccc2c(c1)OCCO2)N1CCN(Cc2c(F)cccc2Cl)CC1 (stereo not drawn),nt,nt,i,nt,nt,nt
Cc1ccc2[nH]c3c(c2c1)CN(C(=O)CN1CCCc2ccccc21)CC3,i,33,i,i,i,i
COc1ccc(-c2cc(N)n(S(=O)(=O)c3ccc(C)cc3)n2)c(OC)c1,i,48,i,i,i,i
Oc1ccc(C2C[C@H]3CC[C@@H]2C3)cc1O (stereo partly drawn),nt,i,i,i,-65.1,i
Cc1cccc2c3nc4ccccc4nc3n(CCCN3C(=O)c4ccccc4C3=O)c12,83.0,nt,i,nt,i,nt
SMILES,EBV gp42 inh,BCLXL inh,eLon inh,GLD-1 RNA inh,MEX-5 binding,MCL1 BIM primary
Cc1ccc(S(=O)(=O)c2c(N)n(Cc3ccco3)c3nc4ccccc4nc23)cc1C,i,32,i,i,i,i
CC(C)(C)OC(=O)NCCCC1=CC2=CC(=O)C(C)(O)C(=O)C2=CO1 (stereo not drawn),nt,34,nt,i,i,i
Nc1nnc2c(n1)CCCC2,i,i,i,i,-32,i
C1CCc2nc3c(nc2C1)CCCC3,i,i,i,i,i,i
CCN1/C(=N\N)c2cccc3cccc1c23,i,52,i,i,i,i
COc1cccc(C2c3c(oc4ccccc4c3=O)C(=O)N2Cc2ccco2)c1 (stereo not drawn),nt,i,i,i,-48,i
COc1cc(N2CCCC2)c(OC)cc1/C=C(/C#N)c1cccc(F)c1,107.9,i,i,i,i,i
CCOC(=O)/C(C#N)=C/c1ccc(-c2ccsc2C(=O)OC)o1,i,i,i,i,-55,i
Cn1cnc([N+](=O)[O-])c1N=C(N)N,i,i,i,i,i,i
O=C(O)C(Cc1ccccc1)N1C(=O)/C(=C/C=C/c2ccco2)SC1=S (stereo not drawn),i,nt,i,nt,i,nt
CCOCCCNC(=O)c1cn(CC)c2ccc(S(=O)(=O)N3CCC(C)CC3)cc2c1=O,nt,37.3,i,i,i,i
COc1ccc(NC(=O)c2sc3nc(-c4cccnc4)ccc3c2N)cc1OC,i,48,i,i,?,i
CC(=O)N1CCc2cc(Br)cc(S(=O)(=O)N3CCc4ccccc43)c21,i,i,i,i,i,i
OC(Cc1ccccc1Br)c1ncc(-c2cccc(C(F)(F)F)c2)[nH]1 (stereo not drawn),nt,nt,i,nt,nt,nt
COc1ccc2nc(SCC(=O)N3CCCCCC3)c(C#N)cc2c1,i,i,i,i,i,i
CCc1c2c(nc3ccc(OC(=O)N4CCC(N5CCCCC5)CC4)cc13)-c1cc3c(c(=O)n1C2)COC(=O)[C@]3(O)CC,nt,i,i,i,i,i
CC1=Nc2ccc(C)c3nc(C)cc(c23)N1c1ccc(C)cc1,i,i,i,i,i,i
Brc1ccccc1Cn1cnc2ccccc21,nt,76,i,i,i,i
CCCc1c(NC(=O)Nc2ccc(Cl)cc2Cl)cnn1-c1ccccc1,i,i,i,i,i,i
C[C@H](O)C(=O)C1=Nc2c(nc(N)[nH]c2=O)NC1,nt,i,i,i,nt,i
CCCCn1c(SCC(=O)Nc2ccc(NC(C)=O)cc2)nc2ccccc2c1=O,nt,i,i,74,i,i
Cn1c(N)c(C(=O)NCc2ccccc2)sc1=S,i,34,i,i,i,i
Cc1ccc(S(=O)(=O)N(C)Cc2ccc(C(=O)N/N=C3\CC(=O)CC(C)(C)C3)cc2)cc1,i,i,i,i,i,i
CC(=O)C1=C(O)C(=O)N(c2ccc(Br)cn2)C1c1ccc(Br)cc1 (stereo not drawn),i,i,i,i,i,i
Cc1ccc(S(=O)(=O)NCC(C)n2cncn2)cc1C (stereo not drawn),nt,i,i,i,i,i
CC(=O)NCCNc1nc2cc(-c3cc(F)ccc3C)sc2c(=O)n1C,nt,nt,i,nt,nt,nt
Cc1ccc2nc3sc(C(=O)N4CCCc5ccccc54)c(N)c3cc2c1,i,i,i,i,-35,i
